# S1P3 antagonist – blocks the human S1P3 receptor; Q99500; CHO S1P3 NFAT-BLA reporter, FRET fluorescence, antagonist mode; inhibition, % at 4.98 µM; actives 0.27% (n = 170,000); AID 485;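 active = inhibition above the plate cutoff, the mean inhibition of test wells on that plate plus 3 SD, cut at about 28% in these data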;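 also: cells challenged with S1P at its EC80 of 0.8 µM; blue over green emission ratio from cleaved BLA substrate after 4 h stimulation; 0% = S1P-stimulated wells and 100% = unstimulated DMSO-only wells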
# EP2 modulator – modulates human prostaglandin E2 receptor EP2 signaling; P43116; EP2-expressing cells, cAMP HTRF FRET, PGE2 co-stimulation; induction, % at 25 µM; actives 0.83% (n = 260,000); AID 940;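 active = compounds whose cAMP rise, as percent of the full-agonist control response, exceeds 60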;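 also: rat C6 glioma line stably carrying human EP2 under a CMV promoter; the protocol text gives 20 µM as final concentration; 100% = response of wells given 1 µM PGE2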
# KCC2 mod – modulators of human KCC2 chloride dependent transport; actives 2.2% (n = 190,000); B-score of Tl+ flux slope (higher = more flux/activation; lower = inhibition) at 10 µM; KCC2 cells, thallium flux FluoZin-2 fluorescence; AID 1456;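 active = thallium flux slope and its plate-corrected score both differing from the plate sample mean at a set confidence after two filtering rounds, in either direction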;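 also: slope of fluorescence scaled to starting intensity during 10 to 20 s after thallium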
# PGE2 EP2 inh – EP2 receptor (human) inhibition. C6 glioma cells expressing human EP2, cAMP TR-FRET; cells stimulated with saturating PGE2. inhibition, % at 25 µM. actives 0.52% (n = 260,000);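 active = percent inhibition above 40 after rounding to a whole number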;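 also: rat C6 glioma host cells with rolipram phosphodiesterase inhibitor present; the protocol text gives 20 µM as final concentration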
# EP2 confirm – EP2 receptor cAMP induction, counter-screens negative | shares compounds with EP2 modulator | calls only at 20 µM (by protocol) | actives 47% (n = 1,300) | AID 1080 | C6 glioma EP2 cells, cAMP HTRF induction; plus low (about EC15) PGE2 agonist;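 active = cAMP induction above 50% in the main assay while under 30% in all four parallel counter assays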;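 also: rat C6 glioma cells stably expressing human EP2 receptor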
# An asterisk follows results filed as active; i = inactive; / = not tested or not shown; + = active, no number. Shown are actives, neighbours in structure and some others; about 3.1% of the full set was active somewhere.
SMILES,S1P3 antagonist,EP2 modulator,KCC2 mod,PGE2 EP2 inh,EP2 confirm
CCOc1ccccc1NC(=O)CSc1nccc(=O)[nH]1,/,10,/,13,/
O=S(=O)(Nc1cccc2ncccc12)c1ccc2ccccc2c1,/,-25,/,8,/
O=C(NCCC1=CCCCC1)c1cccc2c1C(=O)N(C1CCCCC1)C2,-26,85*,-0.12,2,+
Cc1ccc(S(=O)(=O)c2c(C)nn(-c3ccccc3)c2OC(=O)c2ccco2)cc1,-10,67*,-0.51,11,i
CC1CCN(C(C)C(=O)Nc2ccccc2-c2ccccc2)CC1 (configuration not stated),/,82*,-0.25,3,+
CC(C)(Sc1ccc(CCN(CCCCC2CCCCC2)C(=O)NC2CCCCC2)cc1)C(=O)O,/,66*,/,13,i
Cc1cccc(/N=C/c2c(O)ccc3oc4c(c23)CCCC4)n1,6,73*,0.61,7,+
COc1cc(CNCCSc2nnnn2C)cc(OC)c1OC,/,24,/,5,/
CSc1nc(NCc2ccco2)c2ccccc2n1,/,65*,/,16,i
CN(C)c1ccc(NC(=O)CSc2nc(N)cc(=O)[nH]2)cc1,/,-31,/,12,/
COc1cccc2[nH]c3c(N4CCC(C)CC4)ncnc3c12,3,80*,/,6,+
COCCCNCc1cc2c(-c3cccc(F)c3)nn(-c3ccccc3)c2[nH]c1=O,/,-30,/,5,/
COCCNC(=S)N(Cc1ccc2c(c1)OCO2)Cc1cc2cc(C)ccc2[nH]c1=O,/,-19,/,15,/
c1ccc2c(CN3CCN(Cc4ccncc4)CC3)cccc2c1,/,-1,/,8,/
O=C(Nc1cccc(Br)c1)/C(=C\c1cccnc1)NC(=O)c1cccs1,/,-51,/,18,/
O=C(Nc1ccccc1C(=O)NCC1CCCO1)c1ccc(Cl)cc1Cl (configuration not stated),/,23,-2,2,/
CCCCNc1nc(-c2ccccc2)c(C(=O)OCC)cc1C#N,/,65*,0.16,6,+
COCCCn1c(SCC(=O)N2CCOCC2)nnc1-c1ccccc1,/,-12,/,10,/
CC(C)(C)NC(=O)C(c1ccccn1)N(Cc1ccc(Cl)cc1)C(=O)c1csnn1 (configuration not stated),/,-41,/,11,/
COc1ccccc1C1(NC(=O)c2ccc(S(=O)(=O)N3CCOCC3)cc2)CCCC1,/,-48,/,6,/
CCCCOC(=O)Sc1nc2ccccc2o1,-40,71*,-1.9,14,i
CCN1CCN(C(=O)c2ccc3c(=O)n(CCC4=CCCCC4)c(=O)[nH]c3c2)CC1,-4,-18,0.051,6,/
Cn1nc(C(F)(F)F)c(/C=N/OC(=O)c2ccccc2)c1Sc1ccc(Cl)cc1,/,70*,0.28,14,i
COC(=O)c1sccc1NC(=O)c1cccc(OC)c1,/,67*,/,14,i
COC(=O)c1c(NC(=O)c2cccs2)sc2c1CCC(C)C2 (configuration not stated),-19,64*,-0.013,10,i
SMILES,S1P3 antagonist,EP2 modulator,KCC2 mod,PGE2 EP2 inh,EP2 confirm
c1ccc2c(-c3nc(C4CCCCC4)no3)cc(-c3ccncc3)nc2c1,-24,67*,0.27,5,+
CC1Cc2cc(CN(CCCN(C)C)Cc3ccccn3)ccc2O1 (configuration not stated),/,24,/,6,/
O=C(Cc1ccc(F)cc1)N1CCCC(c2nc(-c3cccnc3)n[nH]2)C1 (configuration not stated),/,-12,/,/,/
CCCOc1ccc(/C=N/Nc2ccc(C(=O)O)cc2)c(OCCC)c1,-5,88*,-2.3,15,+
Cc1ccc(N(CC(=O)N2CCCCC2)S(C)(=O)=O)cc1C,/,2,/,6,/
COC(=O)CSc1nc(-c2ccccc2)nc2ccccc12,-21,68*,0.22,3,+
CC(=O)c1cn(CC(=O)N2CCc3ccccc3C2)c2ccccc12,/,-78,/,10,/
CCCn1c(SCC(=O)Nc2ccccc2CC)nnc1-c1ccco1,/,-12,/,5,/
Cc1cccc(C)c1OCC(=O)Nc1ccc(S(=O)(=O)Nc2ncccn2)cc1,/,0,/,6,/
O=c1[nH]ncc2c3ccccc3n(Cc3cccc(Cl)c3)c12,-4,60,-0.68,8,i
COCOc1cc(O)c(C(=O)/C=C/c2ccccc2)c(OCOC)c1,/,/,/,16,/
COc1cc(OC)cc(-c2nc(N)n[nH]2)c1,-53,68*,/,17,i
CCc1ccc2[nH]c3nc(SCC(=O)Nc4c(Cl)cccc4Cl)nnc3c2c1,/,-26,/,11,/
COCC(=O)N(Cc1ccc(OC)cc1)Cc1cc2cc(C)ccc2n2nnnc12,/,-47,/,9,/
C/C(=N\N=C(c1ccccc1)c1ccccc1)c1ccco1,-9,81*,-2.6,7,+
CCN(CC)c1nc(C#N)nc(N(CC)CC)n1,-1,65*,0.036,/,i
COc1ccc(/C=C(\C#N)C(N)=O)cc1OC,/,76*,/,12,i
COc1ccc(OC)c(C(=O)CSc2nnc(Cc3cccs3)n2CCc2ccccc2)c1,/,66*,-1.6,0,+
CC(=O)Nc1sc2c(c1C(c1cccs1)N1CCOCC1)CCCC2 (configuration not stated),-2,51,/,14,i
C=CCn1c(=O)c2c3c(sc2n2c(Nc4ccc(OC)cc4)nnc12)CCCC3,-6,75*,-0.74,12,+
COc1ccc2c(c1)C(C)=CC(C)(C)N2S(=O)(=O)c1ccc(Br)cc1,15,69*,-0.51,6,+
COc1ccc(CNc2c(C(C)=O)nnn2-c2ccc(F)cc2)cc1,/,-85,/,3,/
CC[C@H](Cn1ncc2ccccc2c1=O)NC(=O)c1ccco1,/,-39,/,/,/
COc1ccc(C(=O)N(c2ccccc2)C(C(=O)NC(C)(C)C)c2c[nH]c3ccccc23)cc1OC (configuration not stated),/,15,/,8,/
COc1ccc(OC)c(C(=O)CSc2nnc(-c3cccs3)n2C)c1,-32,6,-1.4,0,/
O=C(NC(=S)Nc1ccc(Br)cn1)c1cncc(Br)c1,/,-2,0.8,6,/
Oc1ccc2ccccc2c1Cc1c(O)ccc2ccccc12,/,70*,/,12,i
CCCCCCCC(=O)NNC(=O)c1c(O)c2ccccc2n(CCC)c1=O,-4,-10,/,4,/
O=S(=O)(c1cccs1)N1CN(Cc2cccs2)c2nc3ccccc3nc21,22,65*,-2.5,13,i
Cc1ccc(Cn2c(=O)n(Cc3ccco3)c(=O)c3ccccc32)cc1,-1,68*,-0.29,8,+
